Targets with a hit are over-represented here; the source holds about 7,900 in all. About 0.6% of all pairs of compound and target were hits. Unmarked numbers belong to inactive results.
Key:
Assay in all cases: log2 fold change, soluble protein after heating vs DMSO (PISA); higher = thermal stabilisation; K562 cells, 10 uM, 30 min; active = over 0.2 and 3.5 SD of the protein, either way, in both replicates (recomputed)
[1] = compound: COC1=CC=C(C=C1)CN2C=CC3=C2C=C(C=C3)C(=O)NO
How it was run: (§1)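 Values are thermal stability changes relative to control samples and are taken from duplicates. They are stated as log2 fold changes. Before quantification by TMTpro 16plex LC-MS/MS with equalised channel sums, K562 cells at 2×10^6 cells/mL were treated with 10 μM compound for 30 min, heated in aliquots for 3 min across 48°C-58°C, pooled, extracted in PBS with 0.5% NP-40 at 4°C, and centrifuged at 21,000xg for 90 min to give the soluble supernatant.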

[2] = compound: CON(C)C(=O)N1N=C(c2cc(F)ccc2F)S[C@@]1(CCCN)c1ccccc1 [filanesib]
How it was run: as §1

[3] = compound: CO[C@H]1C[C@@H]2CC[C@@H](C)[C@@](O)(O2)C(=O)C(=O)N2CCCC[C@H]2C(=O)O[C@H]([C@H](C)C[C@@H]2CC[C@H](n3cnnn3)[C@H](OC)C2)CC(=O)[C@H](C)/C=C(\C)[C@@H](O)[C@@H](OC)C(=O)[C@H](C)C[C@H](C)/C=C/C=C/C=C/1C [zotarolimus]
How it was run: as §1

[4] = compound: COc1cc(C(=O)O)ccc1NC(=O)[C@@H]1N[C@@H](CC(C)(C)C)[C@](C#N)(c2ccc(Cl)cc2F)[C@H]1c1cccc(Cl)c1F [idasanutlin]
How it was run: as §1

[5] = compound: COc1cc(Nc2ncc3c(n2)-c2ccc(Cl)cc2C(c2c(F)cccc2OC)=NC3)ccc1C(=O)O [alisertib]
How it was run: as §1

[6] = compound: COc1cc2nc(-c3cc(F)ccc3O)nc(N[C@@H]3CNC[C@H]3C(C)(C)O)c2cc1OC
How it was run: as §1

[7] = compound: COc1cc2ncnc(Nc3ccc(F)c(Cl)c3)c2cc1OCCCN1CCOCC1 [gefitinib]
How it was run: as §1

[8] = compound: COc1cccc2cc(-c3nc([C@H]4CC[C@H](C(=O)O)CC4)n4ncnc(N)c34)[nH]c12
How it was run: as §1

[9] = compound: CS(=O)(=O)CCNCc1ccc(-c2ccc3ncnc(Nc4ccc(OCc5cccc(F)c5)c(Cl)c4)c3c2)o1 [lapatinib]
How it was run: as §1

[10] = compound: CS(=O)(=O)N1CCN(Cc2cc3nc(-c4cccc5[nH]ncc45)nc(N4CCOCC4)c3s2)CC1 [pictilisib]
How it was run: as §1

[11] = compound: CS(=O)(=O)c1ccc(-c2cnc(N)c(C(=O)Nc3ccccc3)n2)cc1
How it was run: as §1

[12] = compound: C[C@@H](Oc1cc(-c2cnn(C3CCNCC3)c2)cnc1N)c1c(Cl)ccc(F)c1Cl [crizotinib]
How it was run: as §1

[13] = compound: C[C@@H]1COCCN1C2=NC(=NC(=C2)C3(CC3)S(=O)(=O)C)C4=C5C=CNC5=CC=C4
How it was run: as §1

[14] = compound: C[C@H](C1=CC=C(C=C1)C(=O)NC2=C3C=CNC3=NC=C2)N
How it was run: as §1

[15] = compound: C[C@H](Nc1ncnc2nc[nH]c12)c1cc2cccc(Cl)c2c(=O)n1-c1ccccc1 [duvelisib]
How it was run: as §1

[16] = compound: Cc1cc(Nc2cc(CN3CCOCC3)c3nc(C)c(Cc4ccc(Cl)cc4F)n3n2)n[nH]1 [gandotinib]
How it was run: as §1

[17] = compound: Cc1cc(Nc2cc(N3CCN(C)CC3)nc(Sc3ccc(NC(=O)C4CC4)cc3)n2)n[nH]1 [tozasertib]
How it was run: as §1

[18] = compound: Cc1cc(SCc2sc(-c3ccc(C(F)(F)F)cc3)nc2C)ccc1OCC(=O)O
How it was run: as §1

[19] = compound: Cc1ccc(-n2nc(C(C)(C)C)cc2NC(=O)Nc2ccc(OCCN3CCOCC3)c3ccccc23)cc1 [doramapimod]
How it was run: as §1

[20] = compound: Cc1ccc(C(=O)N(CCCN)[C@@H](c2nc3cc(Cl)ccc3c(=O)n2Cc2ccccc2)C(C)C)cc1 [ispinesib]
How it was run: as §1

Sequence of UniProt P49757 (P49757 whole entry, looked up): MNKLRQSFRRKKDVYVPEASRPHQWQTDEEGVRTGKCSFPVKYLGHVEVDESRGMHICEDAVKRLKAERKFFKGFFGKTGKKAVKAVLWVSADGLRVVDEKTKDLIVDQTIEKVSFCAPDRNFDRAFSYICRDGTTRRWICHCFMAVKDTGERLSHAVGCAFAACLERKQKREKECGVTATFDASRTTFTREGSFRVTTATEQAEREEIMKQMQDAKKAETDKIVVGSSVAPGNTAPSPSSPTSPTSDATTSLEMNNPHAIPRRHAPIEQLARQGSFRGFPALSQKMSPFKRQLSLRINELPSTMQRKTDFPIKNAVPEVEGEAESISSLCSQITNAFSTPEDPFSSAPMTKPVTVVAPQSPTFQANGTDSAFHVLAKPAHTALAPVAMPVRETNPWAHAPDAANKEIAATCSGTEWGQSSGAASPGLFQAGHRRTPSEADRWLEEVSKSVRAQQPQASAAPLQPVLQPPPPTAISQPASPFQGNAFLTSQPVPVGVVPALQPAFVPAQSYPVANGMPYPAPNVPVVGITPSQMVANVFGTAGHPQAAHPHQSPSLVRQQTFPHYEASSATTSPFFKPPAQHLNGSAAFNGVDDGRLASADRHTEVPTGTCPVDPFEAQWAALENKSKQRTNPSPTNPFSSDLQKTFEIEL
Sequence of UniProt O00483 (O00483 whole entry, looked up): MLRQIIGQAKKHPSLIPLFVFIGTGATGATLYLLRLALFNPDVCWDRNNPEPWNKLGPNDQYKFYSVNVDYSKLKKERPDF
Sequence of UniProt Q9BRP4 (Q9BRP4 whole entry, looked up): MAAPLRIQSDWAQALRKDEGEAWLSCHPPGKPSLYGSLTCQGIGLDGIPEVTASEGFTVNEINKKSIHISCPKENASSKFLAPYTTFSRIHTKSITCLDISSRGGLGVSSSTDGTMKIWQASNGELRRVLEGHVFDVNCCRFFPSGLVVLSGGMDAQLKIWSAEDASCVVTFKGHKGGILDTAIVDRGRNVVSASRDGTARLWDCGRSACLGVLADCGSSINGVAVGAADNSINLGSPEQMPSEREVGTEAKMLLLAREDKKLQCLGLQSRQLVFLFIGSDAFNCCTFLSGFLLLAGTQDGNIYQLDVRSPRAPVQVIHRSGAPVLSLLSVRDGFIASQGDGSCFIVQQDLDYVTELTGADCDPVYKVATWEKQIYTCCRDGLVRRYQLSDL
Sequence of UniProt P35580 (P35580 whole entry, looked up): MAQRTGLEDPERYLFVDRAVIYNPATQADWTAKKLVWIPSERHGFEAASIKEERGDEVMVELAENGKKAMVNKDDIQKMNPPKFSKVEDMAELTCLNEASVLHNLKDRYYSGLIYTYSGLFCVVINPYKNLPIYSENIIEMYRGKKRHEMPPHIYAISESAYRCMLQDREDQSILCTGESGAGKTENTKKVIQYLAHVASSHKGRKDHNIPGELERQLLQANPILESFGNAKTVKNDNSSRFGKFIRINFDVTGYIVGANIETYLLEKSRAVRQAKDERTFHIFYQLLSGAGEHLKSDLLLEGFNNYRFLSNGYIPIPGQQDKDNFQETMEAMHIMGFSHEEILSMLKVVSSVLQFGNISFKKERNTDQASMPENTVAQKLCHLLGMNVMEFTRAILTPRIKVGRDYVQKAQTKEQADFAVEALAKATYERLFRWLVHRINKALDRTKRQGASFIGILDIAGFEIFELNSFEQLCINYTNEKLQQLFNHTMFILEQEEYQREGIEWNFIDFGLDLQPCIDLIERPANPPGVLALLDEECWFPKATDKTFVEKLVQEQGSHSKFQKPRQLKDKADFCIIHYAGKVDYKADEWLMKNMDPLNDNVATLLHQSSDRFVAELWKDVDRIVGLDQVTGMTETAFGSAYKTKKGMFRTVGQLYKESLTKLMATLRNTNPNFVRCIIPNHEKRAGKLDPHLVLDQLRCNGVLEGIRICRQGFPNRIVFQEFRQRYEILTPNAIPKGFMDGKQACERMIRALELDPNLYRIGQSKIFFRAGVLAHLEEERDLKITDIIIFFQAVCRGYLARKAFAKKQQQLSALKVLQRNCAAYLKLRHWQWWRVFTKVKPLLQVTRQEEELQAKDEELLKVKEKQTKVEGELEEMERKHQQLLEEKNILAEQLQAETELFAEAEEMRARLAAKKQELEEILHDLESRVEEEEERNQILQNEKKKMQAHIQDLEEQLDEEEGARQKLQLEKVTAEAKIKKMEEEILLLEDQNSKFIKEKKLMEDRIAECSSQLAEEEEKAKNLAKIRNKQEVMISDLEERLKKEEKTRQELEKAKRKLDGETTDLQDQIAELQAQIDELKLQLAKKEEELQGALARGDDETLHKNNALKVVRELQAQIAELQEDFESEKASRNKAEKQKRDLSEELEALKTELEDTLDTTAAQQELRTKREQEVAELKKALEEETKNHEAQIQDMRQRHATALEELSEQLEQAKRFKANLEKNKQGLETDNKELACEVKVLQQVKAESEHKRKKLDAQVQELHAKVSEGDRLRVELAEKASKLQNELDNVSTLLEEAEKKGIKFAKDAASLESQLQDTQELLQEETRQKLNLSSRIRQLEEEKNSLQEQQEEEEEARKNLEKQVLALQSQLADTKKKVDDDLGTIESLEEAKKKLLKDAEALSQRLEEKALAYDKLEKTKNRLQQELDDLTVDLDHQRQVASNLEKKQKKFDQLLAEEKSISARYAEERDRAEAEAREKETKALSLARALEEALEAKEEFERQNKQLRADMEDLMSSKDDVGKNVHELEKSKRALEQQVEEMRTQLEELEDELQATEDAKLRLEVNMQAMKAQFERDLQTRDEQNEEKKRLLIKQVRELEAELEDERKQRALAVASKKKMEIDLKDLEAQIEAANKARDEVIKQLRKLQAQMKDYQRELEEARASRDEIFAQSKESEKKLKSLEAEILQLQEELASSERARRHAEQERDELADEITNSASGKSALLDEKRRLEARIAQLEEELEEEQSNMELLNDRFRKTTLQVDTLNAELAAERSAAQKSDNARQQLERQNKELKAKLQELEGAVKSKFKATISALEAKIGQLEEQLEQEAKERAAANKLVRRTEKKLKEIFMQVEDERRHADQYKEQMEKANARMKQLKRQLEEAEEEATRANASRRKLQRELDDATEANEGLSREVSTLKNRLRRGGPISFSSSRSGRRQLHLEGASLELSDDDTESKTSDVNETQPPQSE
Sequence of UniProt Q9UBD5 (Q9UBD5 whole entry, looked up): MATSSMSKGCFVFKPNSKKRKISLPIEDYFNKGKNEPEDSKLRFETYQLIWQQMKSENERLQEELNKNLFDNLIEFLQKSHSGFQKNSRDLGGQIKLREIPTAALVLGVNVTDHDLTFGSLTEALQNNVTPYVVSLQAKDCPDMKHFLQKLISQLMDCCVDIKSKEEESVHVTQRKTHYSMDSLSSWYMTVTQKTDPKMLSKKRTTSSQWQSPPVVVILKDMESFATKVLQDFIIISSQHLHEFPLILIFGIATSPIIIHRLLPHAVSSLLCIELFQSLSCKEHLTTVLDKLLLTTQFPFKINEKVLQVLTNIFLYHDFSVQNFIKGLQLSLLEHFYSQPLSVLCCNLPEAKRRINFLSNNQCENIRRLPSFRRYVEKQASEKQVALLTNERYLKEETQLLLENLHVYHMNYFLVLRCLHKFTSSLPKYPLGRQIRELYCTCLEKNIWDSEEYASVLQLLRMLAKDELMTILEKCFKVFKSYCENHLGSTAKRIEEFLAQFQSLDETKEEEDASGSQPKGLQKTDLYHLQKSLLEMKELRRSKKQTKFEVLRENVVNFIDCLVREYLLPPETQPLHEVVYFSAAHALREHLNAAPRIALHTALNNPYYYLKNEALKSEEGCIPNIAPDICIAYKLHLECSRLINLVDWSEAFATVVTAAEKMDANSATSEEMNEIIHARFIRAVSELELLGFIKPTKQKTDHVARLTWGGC
Sequence of UniProt Q16656 (Q16656 whole entry, looked up): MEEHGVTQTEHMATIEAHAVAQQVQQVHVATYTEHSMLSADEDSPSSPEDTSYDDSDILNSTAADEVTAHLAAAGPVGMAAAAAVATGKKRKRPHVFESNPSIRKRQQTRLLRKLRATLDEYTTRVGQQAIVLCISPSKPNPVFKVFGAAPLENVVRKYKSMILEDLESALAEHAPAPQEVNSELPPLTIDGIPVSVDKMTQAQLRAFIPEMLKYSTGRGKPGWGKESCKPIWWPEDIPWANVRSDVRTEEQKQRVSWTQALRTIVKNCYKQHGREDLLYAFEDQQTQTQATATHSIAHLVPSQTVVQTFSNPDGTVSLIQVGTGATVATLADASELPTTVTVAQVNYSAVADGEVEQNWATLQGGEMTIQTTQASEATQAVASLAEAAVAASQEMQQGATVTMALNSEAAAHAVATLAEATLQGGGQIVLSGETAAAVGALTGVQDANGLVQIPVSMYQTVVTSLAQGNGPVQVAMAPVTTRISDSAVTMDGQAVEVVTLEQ

Target	log2 fold change [1]	log2 fold change [2]	log2 fold change [3]	log2 fold change [4]	log2 fold change [5]	log2 fold change [6]	log2 fold change [7]	log2 fold change [8]	log2 fold change [9]	log2 fold change [10]	log2 fold change [11]	log2 fold change [12]	log2 fold change [13]	log2 fold change [14]	log2 fold change [15]	log2 fold change [16]	log2 fold change [17]	log2 fold change [18]	log2 fold change [19]	log2 fold change [20]
PAAF1 (UniProt Q9BRP4)	-0.013	-0.082	-0.008	-0.026	-0.062	0.026	-0.002	0.047	0.027	0.048	-0.003	-0.003	0.078	-0.071	0	-0.035	-0.042	0.018	-0.022	0.047
NDUFB10 (UniProt O96000)	0.044	-0.025	0.006	-0.035	-0.021	-0.047	0	0.05	-0.035	0.082	0.024	-0.025	0.012	0.027	0.023	-0.029	-0.002	0.024	0.003	-0.073
MRPS18B (UniProt Q9Y676)	0.011	0.065	0.035	-0.205	0.069	0.024	0.078	0.018	-0.005	-0.106	-0.187	-0.047	0.075	0.145	0.006	-0.028	0.016	0.157	0.029	-0.397 (active)
NDUFA4 (UniProt O00483)	-0.022	-0.031	-0.019	0.038	-0.024	-0.044	0.024	0.019	0.048	-0.025	-0.045	0.138	0.162	-0.055	0.142	-0.099	0.025	0.022	0.034	0.204
NRF1 isoform 4 (UniProt Q16656)	0.048	-0.054	0.098	0.03	-0.077	-0.135	0.03	0.019	-0.078	0.167	0.03	0.071	0.275	-0.107	0.053	-0.125	0.074	0.017	-0.003	-0.004
NUMB (UniProt P49757)	-0.051	0.074	0.015	0	-0.064	0.04	0.027	-0.017	0.012	0.076	0.056	-0.189	0.07	-0.068	-0.05	-0.06	-0.082	0.006	-0.012	-0.073
MYH10 isoform 3 (UniProt P35580)	0.092	-0.116	0.011	-0.065	-0.025	0.036	-0.005	-0.007	-0.006	-0.033	-0.013	-0.038	0.056	-0.026	0.023	-0.004	-0.009	0.013	0.009	0.01
ORC3 isoform 2 (UniProt Q9UBD5)	0.071	0.043	0.064	0.265	-0.058	-0.002	0.006	-0.068	0.031	0.027	-0.054	-0.434 (active)	0.015	-0.005	-0.03	-0.044	0.062	0.177	0.016	-0.17

Reference: the supplement of paper PMC10849652
